For 40 compounds, growth results are on record in PubChem BioAssay (NCI).

Where “and” joins values, the source holds several entries; their conditions need not be identical. Identical values can stand only once. About 83,000 compounds went through this panel and 20% of them were active in at least one assay; those are over-represented in the sample as a whole.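 Each cell line was grown in a 96-well plate and treated with one concentration of compound for 48 hours. Values below 10 were considered active.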 Calls of active or inactive are those of the source.

The subject of this experiment is PC-3 prostate. Description: NCI-60 one-dose screen, 48 h (100 = growth as untreated, 0 = no growth, -100 = all killed). To be noted: 10 µM unless noted. How it is done: Growth inhibition of the PC-3 human tumor cell line is measured as a screen for anti-cancer activity. Cells are grown in 96 well plates and exposed to the test compound for 48 hours. Compounds are tested at a single concentration, which is 10^-5 M for most compounds. The reported endpoint is percent growth (GI% or GIPRCNT), where numbers from 0 - 100% represent growth inhibition, and numbers from -100% - 0 represent cell death. For example, a value of 40 represents 60% growth inhibition. A value of 0 means no net growth occurred over the course of the experiment. A value of -40 indicates 40% of cells at the beginning of the experiment died by the end of the experiment. A value of -100 means all cells are dead at the end of the experiment.
NCI-60 Human Tumor Cell Lines Screen was performed using the standard one-dose NCI protocol, which is described in more detail at https://dtp.cancer.gov/discovery_development/nci-60/default.htm.
Compounds with GIPRCNT values below 10 were considered active. Activity score was based on GIPRCNT using the following formula: […]
Score is 0 for GIPRCNT values of 100 or above, 50 for GIPRCNT values of 0, and 100 for GIPRCNT values of -100.
`CC(=O)Oc1cc(C)c(OC(C)=O)c(C)c1C`: the growth is 90.5% (inactive).
With `O=C1C=CC(=O)N1Cc1ccco1`, the growth is 81.6% (inactive).
For `CCC(C)NC(=O)c1ccccc1C` (stereo not given), the growth is 101% (inactive).
On to `CCn1c2ccc(N(C)C)cc2c2cc(N(C)C)ccc21`, for which the growth was 72.9% (inactive).
In the case of `CCOC(=O)c1ccc(C(=N)N)cc1`, the growth is 89.6% (inactive).
For `CCOC(=O)NC(N)=O` the value was 99.3% (inactive) and 92.8% (inactive); for `COc1ccc(S(=O)(=O)c2ccc(F)cc2)cc1`, 94.1% (inactive); for `CS(=O)(=O)OCC1NC(=O)C(COS(C)(=O)=O)NC1=O` (stereo not given), 88.3% (inactive) and 82.6% (inactive).
Take `CCOC(=O)c1ccncc1`: the growth was 97.5% (inactive).
In the case of `NCCSSC/C=C\CSSCCN`, the growth is 78.3% (inactive).
In the case of `COc1ccc(C(=O)C(O)c2ccc(OC)cc2)cc1` (stereo not given), the growth is 93.9% (inactive) and 92.2% (inactive).
As to `CC(=O)Oc1ccc(C(c2ccc(OC(C)=O)cc2)c2ccccn2)cc1`, the growth is 73.6% (inactive) and 68.9% (inactive).
For the compound `CN(C)C(=S)N(C)C`, the growth is 92.9% (inactive).
Take `O=C(O)c1c2c(nc3ccccc13)Cc1ccccc1-2`: the growth is 99.2% (inactive) and 86% (inactive).
In the case of `COc1ccccc1OCC(O)CO` (stereo not given), the growth is 52.3% (inactive) and 91.5% (inactive).
As to `COc1ccc2oc3c(ccc[n+]3C)c(=O)c2c1`, the growth is 93.1% (inactive).
Consider `O=C(Nc1ccccc1)OCC(CN1CCCCC1)OC(=O)Nc1ccccc1` (stereo not given), for which the growth was 75.5% (inactive).
On to `Clc1ccc(/C=C/c2ccc3ccccc3n2)cc1`, for which the growth was 31.3% (inactive) and 271% (inactive) and 92% (inactive).
For `CCc1ccc(OC(=O)CCl)cc1` the value was 98.3% (inactive); for `CC(=O)Nc1ccc2oc(=O)ccc2c1`, 100% (inactive).
With `O=C1C=CC(n2cc(F)c(=O)[nH]c2=O)O1` (stereo not given), the growth is 92.9% (inactive).
For `Cc1ccc2cccc([N+](=O)[O-])c2n1`, the growth was 99.7% (inactive) and 102% (inactive).
With `CCC(=O)Oc1ccc(OCc2ccccc2)cc1`, the growth was 77.6% (inactive) and 58.7% (inactive).
On to `Nc1ccccc1SC1CC(=O)N(c2ccc(I)cc2)C1=O` (stereo not given), for which the growth is 94.2% (inactive).
On to `N=C(N)N1CCc2ccccc2C1`, for which the growth is 89.3% (inactive) and 128% (inactive).
For `COC(=O)c1nc(N)nc(C(=O)OC)c1C(=O)c1cccc2ccccc12`, the growth is 97% (inactive).
Then `NC(=O)Cc1nc(O)cc(=O)[nH]1`, with 76.2% (inactive); and `COc1ccc2nccc(Cl)c2c1`, with 95.3% (inactive); and `CCNCc1ccccc1`, with 103% (inactive).
For the compound `CN1C2C=CC(=O)C1C1C(=O)N(c3ccccc3)C(=O)C12` (stereo not given), the growth was 54.8% (inactive).
On to `CCNC1=CC(=O)c2ncccc2C1=O`, for which the growth was 44.7% (inactive).
For the compound `O=C1c2ccccc2C(c2ccccc2)C1c1ccccc1` (stereo not given), the growth was 80.7% (inactive).
With `O=C1c2ccccc2CN1c1ccccc1`, the growth was 116% (inactive).
`Clc1ccc2c(c1)N(C1CCCN(Cc3ccccc3)C1)c1ccccc1S2` (stereo not given): the growth is 45% (inactive).
`O=C(c1ccncc1)c1c(Cc2ccccc2)ccc2ccccc12`: the growth was 83% (inactive).
For `C(#CCN1CCOCC1)CCCN1CCOCC1` the value was 99.9% (inactive) and 93.2% (inactive).
Consider `O=COCCCc1ccccc1`, for which the growth is 94.4% (inactive).
For `COC(=O)c1nc(=S)[nH]c(C(=O)OC)c1C(=O)c1ccc(OC)cc1`, the growth is 93% (inactive).
For `Cc1ccc([N+](=O)[O-])cc1Br`, the growth was 94.8% (inactive).
For `O=c1[nH]c(=S)[nH]n1C(=S)n1[nH]c(=S)[nH]c1=O` the value was 83.3% (inactive).
